Set-up in all cases: scale not given: direction of the effect not stated beside the values
The target in experiment [1] is Protein translocase subunit SecA (Escherichia coli (strain K12)) (UniProt P10408). Briefly: Assay to Identify E. coli SecA ATPase Inhibitors. Conditions: 30 µM. Type of experiment: functional.
For experiment [2], the target named is T1, Ubiquitin-activating enzyme e1, putative (Leishmania donovani (strain BPK282A1)) (UniProt E9BSI1).
T1 sequence (whole entry): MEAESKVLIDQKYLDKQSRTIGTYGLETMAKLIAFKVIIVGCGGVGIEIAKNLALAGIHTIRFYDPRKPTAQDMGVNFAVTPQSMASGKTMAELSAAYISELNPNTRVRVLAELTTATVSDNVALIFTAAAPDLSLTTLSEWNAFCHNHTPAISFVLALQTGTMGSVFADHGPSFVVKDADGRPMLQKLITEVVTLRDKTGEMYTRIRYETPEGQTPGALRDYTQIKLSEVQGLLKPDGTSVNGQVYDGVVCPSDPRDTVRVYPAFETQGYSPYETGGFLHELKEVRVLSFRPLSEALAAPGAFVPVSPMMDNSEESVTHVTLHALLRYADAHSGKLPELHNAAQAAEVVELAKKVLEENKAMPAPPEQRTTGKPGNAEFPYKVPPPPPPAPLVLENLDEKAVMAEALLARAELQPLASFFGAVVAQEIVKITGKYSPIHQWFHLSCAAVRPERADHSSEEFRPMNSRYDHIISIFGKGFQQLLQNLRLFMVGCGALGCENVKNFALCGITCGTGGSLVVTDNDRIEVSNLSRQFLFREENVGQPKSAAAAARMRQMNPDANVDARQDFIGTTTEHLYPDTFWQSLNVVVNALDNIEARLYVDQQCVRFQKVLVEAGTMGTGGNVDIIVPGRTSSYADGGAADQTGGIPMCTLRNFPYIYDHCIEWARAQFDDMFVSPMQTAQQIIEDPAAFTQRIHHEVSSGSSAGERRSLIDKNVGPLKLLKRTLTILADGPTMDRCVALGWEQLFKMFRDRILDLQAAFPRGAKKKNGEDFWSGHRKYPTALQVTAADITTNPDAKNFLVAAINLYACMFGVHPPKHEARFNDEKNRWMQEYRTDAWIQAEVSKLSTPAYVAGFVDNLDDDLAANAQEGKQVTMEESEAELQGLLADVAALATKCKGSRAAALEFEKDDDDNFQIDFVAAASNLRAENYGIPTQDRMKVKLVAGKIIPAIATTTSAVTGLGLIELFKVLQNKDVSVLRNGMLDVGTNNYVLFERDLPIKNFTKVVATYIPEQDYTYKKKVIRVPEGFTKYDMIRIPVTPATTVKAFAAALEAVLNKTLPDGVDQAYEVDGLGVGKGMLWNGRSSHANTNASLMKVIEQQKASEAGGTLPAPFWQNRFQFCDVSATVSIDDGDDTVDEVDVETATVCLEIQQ
The experiment can be described thus: Leishmania donovani Ubiquitin Activating Enzyme (LdE1). The experiment is classed as functional. The note with it: 30 µM.

The target in experiment [3] is AMP-activated protein kinase, AMPK (Homo sapiens) (UniProt P54646+O43741+P54619+Q9UGJ0+Q9Y478+Q13131+Q9UGI9). The experiment can be described thus: AMP-dependent Kinase enzyme assay. An in vitro enzyme assay that detects ADP turnover that is directly proportional to AMPK activity. This uses naive AMPK that is activated during the assay with MK-8722. Type of experiment: functional. Conditions: 30 µM.

The target of experiment [4] is Sialic acid-binding Ig-like lectin 9 (Homo sapiens) (UniProt Q9Y336). The experiment can be described thus: Hs-Siglec9 ALPHAscreen SOP 20170721. Conditions: 10 µM.
Another experiment has as its system Trypanosoma cruzi. Briefly: Trypanosoma cruzi phosphomannomutase and mannose-1-phosphate guanylyltransferase assay. The experiment is classed as functional. Conditions: 10 µM.
In experiment [5] the target is T2, Arginase-2, mitochondrial (Homo sapiens) (UniProt P78540).
T2 sequence (whole entry): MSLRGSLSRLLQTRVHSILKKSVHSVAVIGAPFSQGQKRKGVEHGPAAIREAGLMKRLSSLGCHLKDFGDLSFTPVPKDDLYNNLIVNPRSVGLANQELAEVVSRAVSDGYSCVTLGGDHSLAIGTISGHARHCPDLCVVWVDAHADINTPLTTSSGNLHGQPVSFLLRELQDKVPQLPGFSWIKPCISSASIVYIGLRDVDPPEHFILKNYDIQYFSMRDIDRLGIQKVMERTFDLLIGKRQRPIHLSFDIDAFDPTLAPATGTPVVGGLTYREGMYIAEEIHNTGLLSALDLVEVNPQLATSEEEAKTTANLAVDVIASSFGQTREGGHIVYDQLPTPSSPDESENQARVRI
Briefly: in vitro enzyme assay to detect the production of urea directly proportional to the activity of Arginase II. Also: in the data most compounds retested in dose-response had high values. Type of experiment: functional. The note with it: 33.3 µM.

Experiment [6] has as its target T3, Proteasome subunit beta (Trypanosoma cruzi) (UniProt O96673).
T3 sequence (whole entry): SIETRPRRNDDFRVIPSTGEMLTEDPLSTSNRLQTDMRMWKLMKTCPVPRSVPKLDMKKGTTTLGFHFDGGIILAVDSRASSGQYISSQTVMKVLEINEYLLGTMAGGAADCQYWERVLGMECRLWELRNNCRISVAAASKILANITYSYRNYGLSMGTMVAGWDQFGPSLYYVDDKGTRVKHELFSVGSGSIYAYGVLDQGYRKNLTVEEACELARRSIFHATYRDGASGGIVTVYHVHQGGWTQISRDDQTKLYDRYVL
The experiment can be described thus: Trypanosoma cruzi proteasome chymotrypsin-like activity (TcProtChymo) assay. Also: in the data most compounds retested in dose-response had high values. The experiment is classed as functional. The note with it: 9.37 µM.

The species named for a further experiment is Homo sapiens. The experiment can be described thus: To identify inhibition of the IFN signalling (Jak-Stat) pathway via expression of an eGFP reporter gene under the control of an IFN-stimulated response element (ISRE) containing MxA promoter. The note with it: 30 µM. Type of experiment: functional. (In general: A reporter such as luciferase makes a cellular process visible.)

Experiment [7] addresses T4, Tyrosyl-tRNA synthetase, putative (Trypanosoma cruzi (strain CL Brener)) (UniProt Q4DSP6).
T4 sequence (whole entry): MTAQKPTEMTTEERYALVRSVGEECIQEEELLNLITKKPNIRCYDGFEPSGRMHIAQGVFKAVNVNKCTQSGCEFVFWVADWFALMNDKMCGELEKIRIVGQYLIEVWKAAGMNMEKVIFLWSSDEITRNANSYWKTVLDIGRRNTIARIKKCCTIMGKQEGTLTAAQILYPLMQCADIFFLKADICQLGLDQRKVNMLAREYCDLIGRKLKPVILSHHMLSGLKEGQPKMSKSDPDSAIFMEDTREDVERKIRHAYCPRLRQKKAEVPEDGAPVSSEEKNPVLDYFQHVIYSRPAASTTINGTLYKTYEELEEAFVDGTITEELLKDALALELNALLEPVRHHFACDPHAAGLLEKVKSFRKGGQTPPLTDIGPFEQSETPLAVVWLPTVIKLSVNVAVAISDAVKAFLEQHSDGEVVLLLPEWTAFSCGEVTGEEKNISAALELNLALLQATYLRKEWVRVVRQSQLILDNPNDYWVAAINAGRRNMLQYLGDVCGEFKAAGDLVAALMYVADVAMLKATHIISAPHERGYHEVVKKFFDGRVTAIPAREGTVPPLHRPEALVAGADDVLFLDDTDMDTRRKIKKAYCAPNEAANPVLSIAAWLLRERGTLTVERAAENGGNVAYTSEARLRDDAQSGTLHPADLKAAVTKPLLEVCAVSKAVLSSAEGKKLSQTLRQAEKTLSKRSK
The experiment can be described thus: Trypanosoma cruzi tyrosyl tRNA synthetase (TcYRS) _High Tyrosine SOP. Also: in the data most compounds retested in dose-response had high values. Type of experiment: functional. Conditions: 30 µM.

Experiment [8] concerns the target T4, Tyrosyl-tRNA synthetase, putative (Trypanosoma cruzi (strain CL Brener)). The experiment can be described thus: Trypanosoma cruzi tyrosyl tRNA synthetase (TcYRS) SOP. Type of experiment: functional. The note with it: 30 µM.
The target in experiment [9] is Chromo domain-containing protein 1 (Saccharomyces cerevisiae (strain ATCC 204508 / S288c) (Baker's yeast)) (UniProt P32657). Briefly: ScCHD-1 Enzyme Inhibition Assay. Also: in the data most compounds retested in dose-response had high values. Type of experiment: functional. Conditions: 30 µM.

Molecules are shown by their SMILES. For some of these results: Results with a measured potency or affinity are listed apart.

Sequence of Sialic acid-binding Ig-like lectin 9 (Homo sapiens) (Q9Y336 whole entry): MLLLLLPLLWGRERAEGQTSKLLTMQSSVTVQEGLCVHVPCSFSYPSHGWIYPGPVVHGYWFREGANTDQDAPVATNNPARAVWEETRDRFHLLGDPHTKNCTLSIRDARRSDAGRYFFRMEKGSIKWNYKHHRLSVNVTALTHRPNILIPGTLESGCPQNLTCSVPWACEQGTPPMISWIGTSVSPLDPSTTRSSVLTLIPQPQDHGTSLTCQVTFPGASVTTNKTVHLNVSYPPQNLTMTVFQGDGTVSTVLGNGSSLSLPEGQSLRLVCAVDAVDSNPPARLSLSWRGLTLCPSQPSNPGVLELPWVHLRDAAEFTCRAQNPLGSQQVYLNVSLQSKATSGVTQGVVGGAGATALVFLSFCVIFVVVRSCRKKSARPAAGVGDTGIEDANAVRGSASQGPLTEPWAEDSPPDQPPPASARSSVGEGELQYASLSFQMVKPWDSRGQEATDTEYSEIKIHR
Sequence of Protein translocase subunit SecA (Escherichia coli (strain K12)) (P10408 whole entry): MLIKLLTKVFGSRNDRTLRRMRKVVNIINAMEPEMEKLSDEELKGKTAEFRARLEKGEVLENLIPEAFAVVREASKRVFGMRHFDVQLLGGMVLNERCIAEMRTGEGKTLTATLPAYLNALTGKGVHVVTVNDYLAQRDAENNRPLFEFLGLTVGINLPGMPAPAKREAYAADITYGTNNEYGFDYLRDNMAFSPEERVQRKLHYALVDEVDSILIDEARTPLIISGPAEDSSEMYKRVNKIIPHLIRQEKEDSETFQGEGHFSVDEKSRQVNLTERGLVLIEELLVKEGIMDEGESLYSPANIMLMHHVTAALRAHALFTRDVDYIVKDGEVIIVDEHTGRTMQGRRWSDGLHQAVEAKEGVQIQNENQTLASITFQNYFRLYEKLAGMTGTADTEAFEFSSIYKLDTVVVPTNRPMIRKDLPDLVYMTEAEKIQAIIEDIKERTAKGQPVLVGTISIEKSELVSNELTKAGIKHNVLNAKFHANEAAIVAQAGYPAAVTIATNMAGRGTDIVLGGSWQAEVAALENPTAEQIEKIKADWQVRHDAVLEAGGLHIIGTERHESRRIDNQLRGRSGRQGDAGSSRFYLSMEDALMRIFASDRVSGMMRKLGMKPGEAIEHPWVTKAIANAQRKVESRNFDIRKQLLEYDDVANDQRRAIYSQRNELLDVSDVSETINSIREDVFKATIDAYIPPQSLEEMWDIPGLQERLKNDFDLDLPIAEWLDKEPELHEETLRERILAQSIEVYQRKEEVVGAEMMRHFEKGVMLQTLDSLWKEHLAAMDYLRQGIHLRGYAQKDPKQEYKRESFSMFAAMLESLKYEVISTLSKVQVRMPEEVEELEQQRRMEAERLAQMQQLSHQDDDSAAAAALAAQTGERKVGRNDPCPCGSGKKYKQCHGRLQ
Sequence of Chromo domain-containing protein 1 (Saccharomyces cerevisiae (strain ATCC 204508 / S288c) (Baker's yeast)) (P32657 whole entry, the tested form may be a part): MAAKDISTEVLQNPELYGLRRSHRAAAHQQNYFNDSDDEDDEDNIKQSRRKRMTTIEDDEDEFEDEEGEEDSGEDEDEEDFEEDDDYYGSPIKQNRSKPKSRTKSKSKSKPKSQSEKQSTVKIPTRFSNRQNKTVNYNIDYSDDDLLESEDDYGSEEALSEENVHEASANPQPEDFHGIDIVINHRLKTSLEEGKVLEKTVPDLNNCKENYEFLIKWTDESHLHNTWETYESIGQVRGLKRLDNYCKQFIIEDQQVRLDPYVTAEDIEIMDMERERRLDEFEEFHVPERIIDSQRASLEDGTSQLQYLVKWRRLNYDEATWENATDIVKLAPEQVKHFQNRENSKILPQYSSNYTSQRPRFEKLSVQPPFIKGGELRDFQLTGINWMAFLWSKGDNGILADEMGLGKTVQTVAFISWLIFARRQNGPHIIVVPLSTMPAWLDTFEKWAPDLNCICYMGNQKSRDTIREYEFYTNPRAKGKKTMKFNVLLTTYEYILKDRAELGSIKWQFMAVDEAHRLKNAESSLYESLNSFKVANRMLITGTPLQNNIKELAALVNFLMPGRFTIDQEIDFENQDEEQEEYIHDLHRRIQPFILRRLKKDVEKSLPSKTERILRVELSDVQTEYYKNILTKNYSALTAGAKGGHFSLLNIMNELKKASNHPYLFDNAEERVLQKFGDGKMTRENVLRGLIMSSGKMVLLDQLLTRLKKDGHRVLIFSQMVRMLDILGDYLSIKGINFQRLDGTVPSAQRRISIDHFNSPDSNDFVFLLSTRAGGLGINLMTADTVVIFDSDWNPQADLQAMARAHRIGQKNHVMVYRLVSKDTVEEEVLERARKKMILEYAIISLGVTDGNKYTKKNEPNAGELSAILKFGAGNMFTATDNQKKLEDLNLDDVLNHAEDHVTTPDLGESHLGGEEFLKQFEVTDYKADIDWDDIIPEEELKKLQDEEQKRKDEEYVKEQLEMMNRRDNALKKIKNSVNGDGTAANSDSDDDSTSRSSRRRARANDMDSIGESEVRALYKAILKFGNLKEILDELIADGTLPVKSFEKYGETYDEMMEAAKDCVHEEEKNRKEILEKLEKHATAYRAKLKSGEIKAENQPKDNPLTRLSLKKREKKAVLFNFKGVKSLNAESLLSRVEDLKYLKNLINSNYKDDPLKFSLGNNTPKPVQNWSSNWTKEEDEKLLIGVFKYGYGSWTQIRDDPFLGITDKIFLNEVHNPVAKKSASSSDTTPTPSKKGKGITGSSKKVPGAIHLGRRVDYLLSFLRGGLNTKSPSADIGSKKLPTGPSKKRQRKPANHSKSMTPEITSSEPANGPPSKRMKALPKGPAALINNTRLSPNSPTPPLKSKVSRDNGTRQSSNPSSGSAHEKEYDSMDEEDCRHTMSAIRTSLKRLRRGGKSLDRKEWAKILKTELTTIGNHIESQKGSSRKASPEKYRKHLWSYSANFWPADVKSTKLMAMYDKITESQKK

On to `Cc1ccc(OCC(=O)NS(=O)(=O)c2cccnc2)cc1C`, for which the Percent Effect in [1] is 0.796%; in experiment [2], 15.8%; in [3] it was 3.98%; in experiment [4], -2.26%; with Trypanosoma cruzi it was -7.52%; in experiment [5], -3.45%. In addition, the Percent Effect in [6] was 17.4%; in the experiment filed under Homo sapiens it was 29.1%; in experiment [7], -1.47%; in experiment [8] it was 4.88%; in experiment [9], -9.25%.

For the compound `CC(O)CN1CCC(CNCc2cccc(Br)c2)CC1` (stereo not drawn), the Percent Effect in experiment [1] is -6.33%; in [2] it was 5.41%; in [3] it was -21.1%; in experiment [4], 11.5%; with Trypanosoma cruzi, -4.25%; in experiment [5], -5.61%. The Percent Effect in experiment [6] was -0.721%; in the experiment filed under Homo sapiens, 11.2%; in experiment [7] it was 2.46%; in experiment [8], -1.24%; in [9], 4.26%.

For the compound `CC(=O)N1CCN(Cc2nnc(C(C)(C)C)o2)CC1`, the Percent Effect in experiment [1] is 0.446%; in experiment [2], 5.41%; in experiment [3] it was -5.16%; in experiment [4] it was -0.469%; in the experiment with Trypanosoma cruzi, -0.772%; in experiment [5], 2.86%. Further, the Percent Effect in [6] is 14.3%; in the experiment listed under Homo sapiens, 7.35%; in experiment [7] it was 1.59%; in experiment [8], 9.76%; in experiment [9], -3.99%.

On to `Cc1ccc(C(=O)N2Cc3ccccc3C2)cc1N1CCNC1=O`, for which the Percent Effect in experiment [1] is -6.25%; in experiment [2], 2.67%; in experiment [3], 0.516%; in [4], 9.14%; in the experiment on Trypanosoma cruzi, 7.89%; in [5] it was -3.12%. The Percent Effect in experiment [6] was 16.2%; in the experiment listed under Homo sapiens it was -13.9%; in experiment [7], 7.1%; in experiment [8], 13.6%; in experiment [9], -6.92%.

Regarding `Cc1nc(C2CCCN2CC(=O)NCCOc2ccccc2)no1` (stereo not drawn), the Percent Effect was -3.91% in experiment [1]; 5.26% in experiment [2]; -1.52% in [3]; 4.39% in experiment [4]; 3.38% in the experiment with Trypanosoma cruzi; -0.383% in experiment [5]. In addition, the Percent Effect is 12.7% in experiment [6]; -2.83% in the experiment listed under Homo sapiens; 0.49% in experiment [7]; 7.32% in [8]; -12.7% in [9].

Take `N#Cc1ccc(N2CCN(C(=O)c3cc(C4CC4)[nH]n3)CC2)c(F)c1`: the Percent Effect in experiment [1] was -6.31%; in experiment [2] it was 8.11%; in [3] it was -4.12%; in experiment [4], 19.3%; in the experiment with Trypanosoma cruzi it was 5.29%; in experiment [5] it was -4.99%. The Percent Effect in [6] was -0.179%; in the experiment listed under Homo sapiens it was 7.83%; in experiment [7], 4.95%; in experiment [8] it was 23.2%; in experiment [9] it was -7.65%.

`CC1CN(C(=O)CN(Cc2ccco2)C2CC2)CCO1` (stereo not drawn): the Percent Effect in experiment [1] is -2.04%; in [2] it was 0%; in experiment [3], 2.98%; in experiment [4], -1.26%; with Trypanosoma cruzi, -3.62%; in experiment [5], 4.84%. For the same compound, the Percent Effect in experiment [6] is 0.242%; in the experiment filed under Homo sapiens it was 22.1%; in experiment [7] it was 1.91%; in experiment [8], 2.35%; in experiment [9], -8.2%.

On to `Cc1nc(CN2CCN(C(=O)c3ccn(C)c(=O)c3)CC2)cs1`, for which the Percent Effect in experiment [1] is -3.89%; in [2], 19%; in experiment [3], -4.58%; in experiment [4], -0.681%; in the experiment with Trypanosoma cruzi it was 2.15%; in experiment [5], -4.52%. Also, the Percent Effect in experiment [6] was 15.9%; in the experiment listed under Homo sapiens, 10.6%; in experiment [7] it was 9.38%; in experiment [8], 15.2%; in experiment [9], -25.7%.
